AC50 and outcome data for eleven molecules are collected here from PubChem BioAssay (EPA / NIEHS).

The subject of assay [1] is Sodium/Iodide Symporter (NIS), SLC5A5 (gene 6528). Kind of assay: CPHEA_Stoker_NIS_Inhibition_RAIU: CPHEA's Radioactive Iodide Uptake (RAIU) Assay for Sodium/Iodide Symporter (NIS) Inhibition, Stoker and Laws Labs (AID 2283841). In a few lines: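 hNIS-HEK293T-EPA cells incubated 2 h at room temperature with compound (0.001–100 uM, 0.5% DMSO) and 329 pM final 125I in HBSS/10 mM HEPES, pH 7.4. Intracellular 125I counted; normalised to DMSO maximal uptake, triplicate, three biological replicates.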

Assay [2] in a line: CPHEA_Stoker_NIS_Cytotoxicity: Cytotoxicity Assessment for CPHEA's Radioactive Iodide Uptake (RAIU) Assay for Sodium/Iodide Symporter (NIS) Inhibition, Stoker and Laws Labs (AID 2283897).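 As to AC50: active means loss of ATP signal versus DMSO meaning cytotoxicity.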 In a few lines:
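hNIS-HEK293T-EPA cells, human NIS expressed in HEK293T, treated 2 h with chemicals (0.001–100 uM, 0.5% final DMSO). ATP content read by CellTiter-Glo luminescence; loss of signal analysed relative to DMSO.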

Assay [3] has as its system frog Estrogen Receptor (ER2), gene 100174814. Kind of assay: ATG_frER2_XSP2: Attagene TRANS-FACTORIAL Multi-Species (XSP2) HepG2 Assay for frog Estrogen Receptor (ER2) (AID 2283828). In a few lines: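 Human liver HepG2, transient MRTU transfection (TRANS format, exogenous NR–Gal4). 24 h cpd exposure. Total RNA → RT → PCR → FAM label → HpaI cut → CE. Positive direction vs DMSO.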

Assay [4] addresses Peroxisome proliferator-activated receptor gamma (Homo sapiens) (UniProt P37231). The experiment in a line: ATG_hPPARg_XSP2: Attagene TRANS-FACTORIAL Multi-Species (XSP2) HepG2 Assay for human Peroxisome Proliferator-activated Receptor gamma (PPARg) (AID 2283829).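 Also: actives raise reporter mRNA above DMSO so AC50 reflects PPARg activation.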 In a few lines: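 HepG2 cells transiently transfected with multiplexed GAL4-UAS reporter units for chimeric NR-Gal4 receptors, dosed 24 h. Reporter mRNA quantified by RT-PCR, 6-FAM labeling, HpaI digestion and capillary electrophoresis; gain-of-signal fitted against DMSO baseline.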

Assay [5] concerns the target mouse Peroxisome Proliferator-activated Receptor gamma (PPARg), Pparg (gene 19016) (UniProt P37238). Kind of assay: ATG_mPPARg_XSP2: Attagene TRANS-FACTORIAL Multi-Species (XSP2) HepG2 Assay for mouse Peroxisome Proliferator-activated Receptor gamma (PPARg) (AID 2283830).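 Also: hits are gains in reporter mRNA above DMSO so AC50 marks activation.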 An outline of the steps:
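HepG2 cells transiently transfected with GAL4-UAS reporter units for chimeric NR-Gal4 proteins including mouse PPARg, exposed 24 h; medium contained 3 nM 6-alpha-fluorotestosterone and 1.5 nM norgestrel. Reporter mRNA quantified by RT-PCR, HpaI digestion and capillary electrophoresis, vs DMSO.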

Assay [6] concerns the target Nuclear receptor subfamily 1 group I member 2 (Mus musculus) (UniProt O54915). Kind of assay: ATG_mPXR_XSP2: Attagene TRANS-FACTORIAL Multi-Species (XSP1) HepG2 Assay for mouse Pregnane X Receptor (PXR) (AID 2283831). In a few lines: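 HepG2 cells transiently transfected with GAL4-UAS reporter units expressing chimeric NR-GAL4 proteins; reporter mRNA measured 24 h after dosing by RT-PCR with 6-FAM labelling and capillary electrophoresis, gain of signal relative to DMSO.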

In assay [7] the target is zebrafish Thyroid Hormone Receptor alpha (TRa), thraa (gene 30670) (UniProt Q98867). Kind of assay: ATG_zfTRa_XSP2: Attagene TRANS-FACTORIAL Multi-Species (XSP1) HepG2 Assay for zebrafish Thyroid Hormone Receptor alpha (TRa) (AID 2283832).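 Also: actives raise zebrafish TRa-Gal4 reporter transcript above DMSO baseline.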 An outline of the steps: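 Chimeric receptor-Gal4 activity was assessed in transfected human liver HepG2 cells 24 h after dosing, using reporter transcript levels detected by RT-PCR and capillary electrophoresis. DMSO served as baseline.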
zebrafish Thyroid Hormone Receptor alpha (TRa), thraa (gene 30670), sequence (Q98867 whole entry, looked up, the tested form may be a part): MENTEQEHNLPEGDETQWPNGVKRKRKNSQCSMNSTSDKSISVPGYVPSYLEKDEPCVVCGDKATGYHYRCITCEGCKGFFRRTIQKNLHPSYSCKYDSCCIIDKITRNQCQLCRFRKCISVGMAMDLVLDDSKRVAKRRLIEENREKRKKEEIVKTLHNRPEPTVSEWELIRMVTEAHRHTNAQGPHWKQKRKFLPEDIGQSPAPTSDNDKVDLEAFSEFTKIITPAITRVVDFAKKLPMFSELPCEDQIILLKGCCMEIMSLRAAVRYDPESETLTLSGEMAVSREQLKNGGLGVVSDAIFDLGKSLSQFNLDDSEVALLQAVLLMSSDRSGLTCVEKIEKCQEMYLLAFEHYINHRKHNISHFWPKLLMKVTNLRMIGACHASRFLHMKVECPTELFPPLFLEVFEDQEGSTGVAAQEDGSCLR

Assay [8] has as its system turtle Thyroid Hormone Receptor, alpha (TRa), gene 101949057. Kind of assay: ATG_trTRa_XSP2: Attagene TRANS-FACTORIAL Multi-Species (XSP1) HepG2 Assay for turtle Thyroid Hormone Receptor, alpha (TRa) (AID 2283834).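 Also: hits raise reporter mRNA over the DMSO baseline so AC50 marks activators.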 An outline of the steps:
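HepG2 cells transiently transfected with multiplexed GAL4-UAS reporter units expressing chimeric NR-Gal4 proteins were dosed for 24 hours. Reporter mRNA was quantified by RT-PCR with 6-FAM labelling and capillary electrophoresis, gain of signal scored against DMSO.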

In assay [9] the target is zebrafish Thyroid Hormone Receptor beta (TRb), thrb (gene 30607) (UniProt Q9PVE4). The experiment in a line: ATG_zfTRb_XSP2: Attagene TRANS-FACTORIAL Multi-Species (XSP1) HepG2 Assay for zebrafish Thyroid Hormone Receptor beta (TRb) (AID 2283836). In a few lines: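 Fluorescence of labelled reporter cDNA fragments, separated by capillary electrophoresis, gives mRNA induction from exogenous NR-Gal4 chimeras in transiently transfected HepG2 cells after 24 h dosing; 3 nM 6-alpha-fluorotestosterone and 1.5 nM norgestrel included in the run.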
zebrafish Thyroid Hormone Receptor beta (TRb), thrb (gene 30607), sequence (Q9PVE4 whole entry, looked up, the tested form may be a part): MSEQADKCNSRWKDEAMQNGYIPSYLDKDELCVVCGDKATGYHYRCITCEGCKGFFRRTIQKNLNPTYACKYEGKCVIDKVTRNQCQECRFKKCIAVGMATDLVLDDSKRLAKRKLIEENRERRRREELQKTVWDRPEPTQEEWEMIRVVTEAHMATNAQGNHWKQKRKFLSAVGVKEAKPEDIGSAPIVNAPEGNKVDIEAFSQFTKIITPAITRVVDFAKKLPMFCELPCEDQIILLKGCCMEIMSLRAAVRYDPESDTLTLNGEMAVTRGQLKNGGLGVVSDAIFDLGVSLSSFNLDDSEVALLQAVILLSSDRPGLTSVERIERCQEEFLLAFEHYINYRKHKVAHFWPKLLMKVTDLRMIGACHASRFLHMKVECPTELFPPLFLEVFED

The target of assay [10] is frog Thyroid hormone Receptor alpha (TRa), thra-a (gene 397942) (UniProt P15204). The experiment in a line: ATG_frTRa_XSP2: Attagene TRANS-FACTORIAL Multi-Species (XSP2) HepG2 Assay for frog Thyroid hormone Receptor alpha (TRa) (AID 2283839). An outline of the steps: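 HepG2 cells transiently transfected with multiplexed GAL4-UAS reporter units expressing chimeric frog TRα-Gal4; reporter mRNA read 24 h after dosing by RT-PCR, FAM-labelled primer extension, HpaI digest and capillary electrophoresis. Gain of signal fitted versus DMSO.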
frog Thyroid hormone Receptor alpha (TRa), thra-a (gene 397942), sequence (P15204 whole entry, looked up, the tested form may be a part): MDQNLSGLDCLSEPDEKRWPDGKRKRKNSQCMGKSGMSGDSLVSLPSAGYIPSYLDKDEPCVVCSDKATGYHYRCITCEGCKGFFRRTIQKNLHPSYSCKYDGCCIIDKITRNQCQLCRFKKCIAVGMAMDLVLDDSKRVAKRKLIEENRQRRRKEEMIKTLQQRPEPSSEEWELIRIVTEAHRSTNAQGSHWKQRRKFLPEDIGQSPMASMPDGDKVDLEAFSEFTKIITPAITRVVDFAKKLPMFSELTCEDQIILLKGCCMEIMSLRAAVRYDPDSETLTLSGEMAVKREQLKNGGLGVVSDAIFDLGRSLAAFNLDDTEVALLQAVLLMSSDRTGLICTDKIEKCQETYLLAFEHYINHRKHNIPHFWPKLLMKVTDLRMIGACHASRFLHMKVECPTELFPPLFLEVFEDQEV

Assay [11] deals with human Thyroid hormone Receptor beta (TRb), THRB (gene 7068) (UniProt P10828). Kind of assay: ATG_hTRb_XSP2: Attagene TRANS-FACTORIAL Multi-Species (XSP2) HepG2 Assay for human Thyroid hormone Receptor beta (TRb) (AID 2283840).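 Also: actives raise reporter mRNA so potency reflects agonist-like gain of signal.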 In a few lines: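 HepG2 cells were transiently transfected with GAL4-UAS multiplexed reporter units expressing chimeric NR-Gal4 proteins, dosed 24 h; reporter mRNA was quantified by RT-PCR, fluorescent labeling, HpaI digestion and capillary electrophoresis, fitted for gain of signal versus DMSO.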
human Thyroid hormone Receptor beta (TRb), THRB (gene 7068), sequence (P10828 whole entry, looked up, the tested form may be a part): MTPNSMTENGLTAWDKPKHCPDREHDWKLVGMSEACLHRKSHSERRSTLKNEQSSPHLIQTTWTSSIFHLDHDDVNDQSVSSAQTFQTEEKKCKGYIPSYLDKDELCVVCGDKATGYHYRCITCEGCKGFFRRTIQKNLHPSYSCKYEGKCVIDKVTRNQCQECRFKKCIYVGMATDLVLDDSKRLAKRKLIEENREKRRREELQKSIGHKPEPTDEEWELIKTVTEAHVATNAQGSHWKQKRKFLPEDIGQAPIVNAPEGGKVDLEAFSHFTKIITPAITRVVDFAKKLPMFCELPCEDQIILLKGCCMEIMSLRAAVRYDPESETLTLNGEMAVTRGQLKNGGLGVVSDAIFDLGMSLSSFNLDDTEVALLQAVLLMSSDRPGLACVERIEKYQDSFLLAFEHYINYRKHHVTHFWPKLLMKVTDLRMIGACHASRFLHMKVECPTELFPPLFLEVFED

Assay [12] relates to zebrafish Peroxisome Proliferator-activated Receptor gamma (PPARg), gene 557037. The experiment in a line: ATG_zfPPARg_XSP2: Attagene TRANS-FACTORIAL Multi-Species (XSP2) HepG2 Assay for zebrafish Peroxisome Proliferator-activated Receptor gamma (PPARg) (AID 2283833).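 Also: actives increase reporter signal over DMSO so AC50 reflects activation.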 In a few lines: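 HepG2 cells transiently transfected with GAL4-UAS reporter units expressing a zebrafish PPARg–GAL4 chimera; compound exposure 24 h. Reporter mRNA quantified by RT-PCR with fluorescent labelling and capillary electrophoresis; gain of signal fitted relative to DMSO baseline.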

Assay [13] in a line: CEETOX_H295R_11DCORT_noMTC: CeeTox H295R High-throughput Steroidogenesis Assay for 11-Deoxycortisol (11DCORT), maximum tolerated concentration (MTC) filtered results only (AID 2283911; active = hit-call score of the fitted dose curve at least 0.9, where 1 is the maximum; inactive = score below 0.9). The settings on record: actives raise or lower the signal. An outline of the steps: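 HPLC-MS/MS read-out of 11-deoxycortisol after MTBE extraction of H295R medium. Cells: forskolin 10 uM pre-stimulation 48 h, chemical 48 h, 0.1% DMSO final. Bidirectional fit vs DMSO baseline; no MTC filtering.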

Assay [14] in a line: CEETOX_H295R_OHPREG_noMTC: CeeTox H295R High-throughput Steroidogenesis Assay for OH-Pregnenolone (OHPREG), maximum tolerated concentration (MTC) filtered results only (AID 2283912; active = hit-call score of the fitted dose curve at least 0.9, where 1 is the maximum; inactive = score below 0.9). The note with it: actives raise or lower the signal. In a few lines: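 H295R human adrenal cells, forskolin-prestimulated (10 uM, 48 h), then exposed to test chemical in 0.1% DMSO for 48 h. 17alpha-hydroxypregnenolone in medium measured by HPLC-MS/MS after MTBE extraction; bidirectional fit versus DMSO, concentrations not MTC-filtered.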

Assay [15] can be described thus: CEETOX_H295R_OHPROG_noMTC: CeeTox H295R High-throughput Steroidogenesis Assay for OH-Progesterone (OHPROG), maximum tolerated concentration (MTC) filtered results only (AID 2283914; active = hit-call score of the fitted dose curve at least 0.9, where 1 is the maximum; inactive = score below 0.9). The settings on record: actives raise or lower the signal. In a few lines: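 H295R human adrenal cells prestimulated 48 h with 10 uM forskolin, then exposed 48 h to test chemical (0.1% DMSO final). Medium 17alpha-hydroxyprogesterone extracted with MTBE, quantified by HPLC-MS/MS; bidirectional fit versus DMSO, concentrations not MTC-filtered.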

Assay [16] in a line: CEETOX_H295R_CORTISOL_noMTC: CeeTox H295R High-throughput Steroidogenesis Assay for Cortisol, maximum tolerated concentration (MTC) filtered results only (AID 2283916; active = hit-call score of the fitted dose curve at least 0.9, where 1 is the maximum; inactive = score below 0.9). The settings on record: actives raise or lower the signal. An outline of the steps:
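H295R adrenal cells were pre-stimulated 48 h with 10 uM forskolin, then exposed 48 h to test chemical in 0.1% DMSO. Medium cortisol was measured by MTBE extraction and HPLC-MS/MS; bidirectional fit versus DMSO, concentrations not MTC-filtered.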

Assay [17] is described as follows: CEETOX_H295R_CORTIC_noMTC: CeeTox H295R High-throughput Steroidogenesis Assay for Corticosterone (CORTIC), maximum tolerated concentration (MTC) filtered results only (AID 2283917; active = hit-call score of the fitted dose curve at least 0.9, where 1 is the maximum; inactive = score below 0.9). The note with it: actives raise or lower the signal. An outline of the steps: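 H295R, 10 uM forskolin prestim 48 h → test chem (0.1% DMSO final) 48 h → media MTBE extraction → HPLC-MS/MS corticosterone. Bidirectional fit vs DMSO baseline; no MTT-based MTC filtering.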

Assay [18] can be described thus: CEETOX_H295R_DOC_noMTC: CeeTox H295R High-throughput Steroidogenesis Assay for DOC, maximum tolerated concentration (MTC) filtered results only (AID 2283918; active = hit-call score of the fitted dose curve at least 0.9, where 1 is the maximum; inactive = score below 0.9). The settings on record: actives raise or lower the signal. An outline of the steps:
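H295R cells prestimulated 48 h with 10 uM forskolin, then exposed 48 h to test chemical (0.1% DMSO final). Medium 11-deoxycorticosterone extracted with MTBE, quantified by HPLC-MS/MS; bidirectional fit versus DMSO, concentrations not MTC-filtered.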

Assay [19] has as its target human Thyroid hormone Receptor alpha (TRa), THRA (gene 7067) (UniProt P10827). Kind of assay: ATG_hTRa_XSP2: Attagene TRANS-FACTORIAL Multi-Species (XSP2) HepG2 Assay for human Thyroid hormone Receptor alpha (TRa) (AID 2283838). In a few lines:
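HepG2 cells transiently transfected with multiplexed GAL4-UAS reporter units and exogenous NR-GAL4 chimeras; 24 h chemical exposure with 3 nM 6-alpha-fluorotestosterone and 1.5 nM norgestrel present. Reporter mRNA measured by RT-PCR, FAM labelling, HpaI digestion, capillary electrophoresis; gain-of-signal versus DMSO.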

Inconclusive results are not listed. Activity calls are given as the source filed them. The calls were made as follows, unless noted: active = hit-call score of the fitted dose curve at least 0.9, where 1 is the maximum; inconclusive = response in the unintended direction; inactive = score below 0.9.

Nuclear receptor subfamily 1 group I member 2 (Mus musculus), sequence (O54915 whole entry, looked up, the tested form may be a part): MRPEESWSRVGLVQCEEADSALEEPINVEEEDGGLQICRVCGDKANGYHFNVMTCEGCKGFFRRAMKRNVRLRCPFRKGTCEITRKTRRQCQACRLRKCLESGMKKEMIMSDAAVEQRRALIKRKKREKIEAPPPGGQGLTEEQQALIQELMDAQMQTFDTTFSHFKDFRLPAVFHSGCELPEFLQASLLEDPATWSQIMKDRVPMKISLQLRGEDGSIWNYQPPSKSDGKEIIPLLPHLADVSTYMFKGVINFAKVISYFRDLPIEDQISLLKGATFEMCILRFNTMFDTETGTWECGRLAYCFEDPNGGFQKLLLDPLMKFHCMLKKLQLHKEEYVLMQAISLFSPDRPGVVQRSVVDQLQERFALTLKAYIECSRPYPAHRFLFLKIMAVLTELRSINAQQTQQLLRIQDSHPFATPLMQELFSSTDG
Peroxisome proliferator-activated receptor gamma (Homo sapiens), sequence (P37231 whole entry, looked up, the tested form may be a part): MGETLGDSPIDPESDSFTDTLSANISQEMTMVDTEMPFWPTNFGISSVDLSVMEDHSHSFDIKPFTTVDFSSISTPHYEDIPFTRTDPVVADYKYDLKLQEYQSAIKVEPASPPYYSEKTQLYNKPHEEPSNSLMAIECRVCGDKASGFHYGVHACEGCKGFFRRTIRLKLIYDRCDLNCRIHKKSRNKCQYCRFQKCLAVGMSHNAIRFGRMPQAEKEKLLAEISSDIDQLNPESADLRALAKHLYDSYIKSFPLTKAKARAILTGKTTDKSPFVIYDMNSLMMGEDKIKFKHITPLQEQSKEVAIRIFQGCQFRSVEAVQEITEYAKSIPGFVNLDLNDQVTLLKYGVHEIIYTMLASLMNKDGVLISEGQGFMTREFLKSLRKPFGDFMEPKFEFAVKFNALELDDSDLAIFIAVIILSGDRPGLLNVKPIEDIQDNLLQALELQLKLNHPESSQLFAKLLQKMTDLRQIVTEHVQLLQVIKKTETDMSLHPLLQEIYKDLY
mouse Peroxisome Proliferator-activated Receptor gamma (PPARg), Pparg (gene 19016), sequence (P37238 whole entry, looked up, the tested form may be a part): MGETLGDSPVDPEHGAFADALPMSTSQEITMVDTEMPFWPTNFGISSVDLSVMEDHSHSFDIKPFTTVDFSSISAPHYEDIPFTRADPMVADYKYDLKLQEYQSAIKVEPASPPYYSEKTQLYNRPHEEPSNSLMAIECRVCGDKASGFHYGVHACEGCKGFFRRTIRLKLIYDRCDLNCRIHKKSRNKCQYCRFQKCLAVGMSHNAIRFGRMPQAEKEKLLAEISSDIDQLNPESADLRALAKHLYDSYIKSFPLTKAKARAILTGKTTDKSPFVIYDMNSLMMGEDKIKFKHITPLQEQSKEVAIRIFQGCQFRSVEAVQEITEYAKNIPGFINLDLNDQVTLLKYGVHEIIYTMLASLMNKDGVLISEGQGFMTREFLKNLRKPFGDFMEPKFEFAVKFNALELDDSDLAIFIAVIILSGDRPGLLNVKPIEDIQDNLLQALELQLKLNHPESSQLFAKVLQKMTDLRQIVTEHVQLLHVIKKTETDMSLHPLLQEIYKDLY
human Thyroid hormone Receptor alpha (TRa), THRA (gene 7067), sequence (P10827 whole entry, looked up, the tested form may be a part): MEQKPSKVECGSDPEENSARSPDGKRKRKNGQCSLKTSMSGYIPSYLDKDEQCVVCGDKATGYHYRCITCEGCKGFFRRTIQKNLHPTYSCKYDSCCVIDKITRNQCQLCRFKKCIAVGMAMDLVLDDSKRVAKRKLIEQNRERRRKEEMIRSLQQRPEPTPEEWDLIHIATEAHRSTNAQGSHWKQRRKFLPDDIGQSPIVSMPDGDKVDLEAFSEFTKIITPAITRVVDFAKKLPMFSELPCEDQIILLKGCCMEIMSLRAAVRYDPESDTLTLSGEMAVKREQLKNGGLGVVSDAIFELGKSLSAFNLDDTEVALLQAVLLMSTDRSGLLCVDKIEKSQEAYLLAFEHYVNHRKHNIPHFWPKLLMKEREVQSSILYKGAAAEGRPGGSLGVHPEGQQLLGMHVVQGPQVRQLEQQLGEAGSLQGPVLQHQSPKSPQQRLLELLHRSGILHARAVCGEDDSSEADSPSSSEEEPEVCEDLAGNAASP

As to `CCOC(=O)NCCOc1ccc(Oc2ccccc2)cc1`, the AC50 in [1] was 40.2 µM (active); in assay [2], 34 µM (active).
As to `Oc1ccc(C(c2ccc(O)cc2)C(Cl)(Cl)Cl)cc1`, the molecule was classed as inactive in [3], in assay [4], in [5], in [6], in assay [7] and in assay [8]. Moreover, the call in assay [9], in assay [10] and in assay [11] was inactive. For the same molecule, the AC50 in assay [1] was 50 µM (active); in assay [2], 39.9 µM (active).
In the case of `CCCCOC(=O)[C@@H](C)Oc1ccc(Oc2ccc(C(F)(F)F)cn2)cc1`, the result in [1] and in assay [2] was inactive.
Regarding `N#CSCSc1nc2ccccc2s1`, in [1], the AC50 is 50 µM (active). For the same molecule, the result in [2] was inactive.
Take `CCCCC(CC)COC(=O)c1ccccc1C(=O)O` (configuration not stated): the AC50 in assay [3] is 33.2 µM (active); in assay [5] it was 18.2 µM (active); in assay [6] it was 3.81 µM (active); in assay [12], 59.8 µM (active). Also, the outcome in assay [10], in assay [13], in assay [14], in assay [15], in assay [16] and in assay [17] was inactive. Moreover, in assay [18], the result was inactive.
`COC(=O)CSc1cc(N=c2sc(=O)n3n2CCCC3)c(F)cc1Cl`: the outcome in assay [1] and in assay [2] was inactive.
With `CCCCCCC(C)OC(=O)COc1nc(F)c(Cl)c(N)c1Cl` (configuration not stated), the AC50 in assay [1] was 11.3 µM (active). Also, in assay [2], the result was inactive.
As to `CC(=O)S[C@@H]1CC2=CC(=O)CC[C@]2(C)[C@H]2CC[C@@]3(C)[C@@H](CC[C@@]34CCC(=O)O4)[C@H]12`, the molecule was classed as inactive in assay [3], in assay [4], in [7], in assay [8], in [9] and in assay [19]. Besides, the outcome in assay [10] and in assay [11] was inactive. In addition, the AC50 in assay [6] is 0.483 µM (active).
Take `O=C(Nc1ccc([N+](=O)[O-])cc1Cl)c1cc(Cl)ccc1O`: the AC50 in assay [1] is 0.111 µM (active). Also, the outcome in assay [2] was inactive.
Turning to `CCCCOCCOCCOCc1cc2c(cc1CCC)OCO2`, the outcome in [1] and in assay [2] was inactive.
Regarding `CCCCOC(=O)C(C)Oc1ccc(Oc2ccc(C(F)(F)F)cn2)cc1` (configuration not stated), the result in assay [1] and in assay [2] was inactive.

A word on the AC50: it is the midpoint of the concentration-response curve, whichever way the signal moves.
